Screening data as filed in PubChem BioAssay.
CYP2C19 act = increases human CYP2C19 enzyme activity; recombinant CYP2C19, luciferin-H EGE luminescence; hits give high values; 0 = fully inhibited enzyme, 1 = untreated enzyme; 96,000 tested, under 10 active; activation factor at 5 µM; AID 1025; P33261;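 active = activation factor of at least 2 at 5 µM in the primary screen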;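 note: 0 = wells with 2.5 mM tranylcypromine and 1 = vehicle-only wells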
CYP2C9 act = activators of human CYP2C9. P11712. 96,000 tested, 1.4% active. activation factor at 5 µM. recombinant CYP2C9, luciferin-H conversion, luminescence; hits give high values; factor 1 = untreated enzyme, 0 = blocked. AID 1024;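 active = activation factor of 2 or more for CYP2C9 at a 5 µM dose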;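 note: 0 = sulfaphenazole-blocked wells and 1 = vehicle-only wells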
CYP2C19 inhib = human CYP2C19 inhibition. CYP2C19 Supersomes, luciferin-H EGE luminescence, 30 min. inhibition, % at 5 µM. 96,000 tested, 21% active. AID 778;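 active = CYP2C19 inhibition above a set limit at 5 µM in the primary screen, cut at about 50% in these data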;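 note: plate controls were negative control wells for no effect and 2.5 mM tranylcypromine positive control for full effect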
CYP2C9 inhib = blocks human cytochrome P450 2C9; AID 777; CYP2C9 Supersomes, luciferin-H conversion, luminescence; 96,000 tested, 20% active; inhibition, % at 5 µM;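 active = blocking of liver enzyme CYP2C9 beyond about 50% at 5 µM, limit read from the data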
PLAP act = activates human placental alkaline phosphatase; P05187; 96,000 tested, 1.2% active; AID 696; purified PLAP enzyme, luminescent substrate read-out; hits give high values; activation fold at 20 µM; in the data active = activation fold above about 2
Target sequence (P05187 whole entry, looked up): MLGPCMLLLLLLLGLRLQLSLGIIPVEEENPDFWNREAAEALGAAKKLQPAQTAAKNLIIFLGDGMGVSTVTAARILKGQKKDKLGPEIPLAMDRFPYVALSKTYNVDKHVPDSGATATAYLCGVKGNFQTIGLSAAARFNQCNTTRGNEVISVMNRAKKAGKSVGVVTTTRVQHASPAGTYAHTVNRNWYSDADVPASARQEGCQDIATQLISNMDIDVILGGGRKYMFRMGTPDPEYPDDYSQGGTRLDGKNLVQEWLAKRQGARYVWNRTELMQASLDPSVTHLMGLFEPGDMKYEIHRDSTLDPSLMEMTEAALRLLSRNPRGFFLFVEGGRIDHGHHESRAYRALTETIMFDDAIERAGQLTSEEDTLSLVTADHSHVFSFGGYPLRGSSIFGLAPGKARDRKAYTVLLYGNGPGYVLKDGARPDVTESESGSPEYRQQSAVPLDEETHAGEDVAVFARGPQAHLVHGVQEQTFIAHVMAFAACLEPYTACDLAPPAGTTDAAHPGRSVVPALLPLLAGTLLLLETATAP
Active calls of the source: *. Most compounds without a hit are left out; they make up all but 31% or so of the library.

SMILES	CYP2C19 act	CYP2C9 act	CYP2C19 inhib	CYP2C9 inhib	PLAP act
COc1ccc(-n2ccc(-c3nn(-c4cccc(C(F)(F)F)c4)ccc3=O)n2)cc1	0.2	0.2	82.0*	83.0*	1.3
Cc1c(Cc2ccccc2)c(=O)oc2cc(OCc3nn[nH]n3)ccc12	1.1	0.6	-12.6	43.8	1.1
C=CCN1C(=O)C2(C(C#N)=C(N)Oc3n[nH]c(CCC)c32)c2ccccc21 (stereo not given)	1	1	-1.7	-0.6	1
CCSc1nnc(NC(=O)C2Cc3ccccc3CN2C(=O)c2ccco2)s1 (stereo not given)	0.8	0.5	22.6	52.7*	1.3
COc1ccc(C2C(C(=O)c3cccs3)=C(O)C(=O)N2c2nnc(C)s2)cc1OC (stereo not given)	1	0.8	3.1	17.1	1.3
CC1(C)CC(=O)C=C(Nc2ccccc2NC(=O)c2cnccn2)C1	1	0.6	0.4	42.2	1.2
COc1ccccc1C(=O)Oc1cc(N)n(S(=O)(=O)c2ccc(C)cc2)n1	0.6	0.2	38.6	80.9*	1.1
Cc1cc(C)n2c3c(c(C#N)c2n1)CCCC3	0.9	1	8.2	2.9	0.8
CCOC(=O)c1c(C)c(C(=O)O)n(C)c1C	1	1.1	1.5	-14.6	0.9
COc1ccccc1OCCCn1c(C)c(C#N)c2ccccc21	0.7	0.2	29.4	78.1*	1.4
Nc1nnc(Cc2c[nH]c3ccccc23)s1	0.7	1.1	30.7	-9.1	1.4
C=CCNC1=C(Cl)C(=O)N(c2ccccc2Cl)C1=O	0.3	0.7	68.1*	26.5	0.9
O=c1c(-c2ccnn2-c2ccccc2F)cnc2n1CCS2	0.4	0.9	57.6*	11.7	1.1
O=C(NC1CCN(C(=S)NCc2ccco2)CC1)NC12CC3CC(CC(C3)C1)C2	0.8	1	17.7	2.1	1
C/C(CC(=O)Nc1ccc(N(C)C)cc1)=N\NC(=O)c1ccccn1	1	1	-4.3	-3.7	2*
Cn1c(SCc2ccc(C#N)cc2)nnc1-c1ccccc1	0.6	0.8	44.4	20.4	0.8
CCSc1c(C(=O)NC)ccc2c1C(=O)c1ccccc1C2=O	0.9	0.7	12.8	26.6	0.9
Cc1ccc(C(=O)NCc2ccco2)cc1S(=O)(=O)Nc1cccc(C)c1C	1.4	1.2	-38.6	-17.3	1.4
COC(=O)c1[nH]c2ccc(C)cc2c1NC(=O)CN1CCc2cc(OC)c(OC)cc2C1	0.3	0.2	67.4*	80.6*	1.6
Cc1c(C(=O)Nc2ccccc2)sc2nc(-c3ccccc3)cn12	0.3	0.2	70.2*	76.2*	0.4
CCNC(=O)C(C)Sc1ccc(Cl)cc1 (stereo not given)	0.8	1.2	16.7	-19.7	1.1
N#CCc1nc(CSc2nc3ccccc3s2)cs1	0	0.7	97.8*	28.3	1.2
CCOC(=O)CSC1=C(C#N)C(c2sccc2C)C(C(C)=O)=C(C)N1 (stereo not given)	0.3	0.3	65.2*	72.8*	1.3
CCOc1cc(NC(=S)NCC(C)C)c(OCC)cc1NC(=O)c1cccs1	1	0.9	2.1	7.6	0.9
COc1ccc(-c2n[nH]c(C)c2-c2cc(OC)ccc2O)cc1	0	0.1	100.4*	91.3*	2*
SMILES	CYP2C19 act	CYP2C9 act	CYP2C19 inhib	CYP2C9 inhib	PLAP act
COc1ccc(Cn2c(C)c(C)c(C#N)c2NC(=O)Nc2ccc(Cl)cc2)cc1	1	0.8	-0.8	15.7	1.2
COC(=O)CN(c1ccc(OC)cc1)S(=O)(=O)c1ccc(OC)c(OC)c1	0.1	0.8	94.0*	16.1	1.4
O=C(O)c1cn(-c2ccccc2)nc1-c1ccncc1	0.9	0.8	7.9	18.1	0.9
Cc1ccc(-c2nnc(SCC(=O)N3CCCC3)o2)cc1C	0.5	1.7	52.6*	-71.4	1.5
O=C(CN(C(=O)Cn1nnc(-c2cccs2)n1)c1ccc2c(c1)OCCO2)NCc1ccccc1	0.4	0	59.5*	95.7*	2.1*
O=c1oc2ccccc2n1CCn1c2ccccc2c2nc3ccccc3nc21	0.2	0.4	77.8*	64.3*	0.8
COC(=O)c1ccc(NC(=O)CNC(=O)C2CCCCC2)cc1	1	0.6	-2.5	37.0	0.9
CC1=N/C(=C\c2ccc([N+](=O)[O-])cc2)C(=O)N1c1cc(Cl)ccc1C	1	1.1	1.1	-8.6	1.1
COc1ccc(-c2noc(C3CCCN(S(=O)(=O)c4cccc(Cl)c4C)C3)n2)cc1OC (stereo not given)	0.1	0.2	91.1*	84.8*	1.6
Cn1c(COc2ccc3ccccc3c2)nnc1SCC(=O)O	1	1.1	-0.9	-9.8	1.3
Cc1ccc(S(=O)(=O)N2CCOCC2)cc1C(=O)OCC(=O)N1CCc2ccccc2C1	0.3	0.2	74.7*	78.3*	1.7
Cn1c(=O)c2c(nc(CN3CCN(c4ccc(F)cc4)CC3)n2Cc2ccccc2F)n(C)c1=O	1.1	1.2	-7.7	-17.2	1.4
COC(=O)c1ccc2c(c1)C(C)(C)C(/C=C/c1ccc(O)cc1)=[N+]2C	0.1	0	94.7*	98.6*	0.2
COCCn1c(=O)c2c(nc3n2CCN3c2ccc(C)cc2)n(C)c1=O	1	1	0.6	0.2	1.2
O=C(NCc1ccccc1)NC1(C(=O)N2CCOCC2)CCCCC1	1	0.9	-1.7	5.0	1
COc1ccc(C(=O)Sc2ccc(C)cc2)cc1OC	0.7	1.1	25.3	-9.7	1
Nn1c(COc2ccccc2)nnc1SCC(=O)O	1	1	-1.0	-2.2	1
CCOCC(O)CS(=O)(=O)c1ccccn1 (stereo not given)	1	1.1	-2.4	-6.6	1.1
O=C(CN(Cc1ccccc1Cl)C(=O)Cn1nnc(-c2cccs2)n1)NCC1CCCO1 (stereo not given)	0.7	0.6	26.8	40.1	1.7
CC(C)(C)c1ccc(S(=O)(=O)CC(O)CSc2nc3c(cc2C#N)CCCC3)cc1 (stereo not given)	0.6	0.2	35.8	77.6*	0.9
COC(C(=O)Nc1ccccc1F)c1ccccc1 (stereo not given)	0.3	1.1	66.4*	-12.9	1.1
O=C(c1ccc(Cl)c(F)c1F)N1CCOCC1	1.1	1.1	-9.2	-13.2	1
C=CCn1c(SCc2ccc(C#N)cc2)nnc1-c1cccc(OC)c1	0.1	0.4	90.6*	64.2*	1.6
CCC(=O)N1CCc2cc(Br)cc(S(=O)(=O)NCc3ccco3)c21	0.5	1.1	52.7*	-6.7	1.1
O=C(NCCCN1CCOCC1)C1COc2ccccc2O1 (stereo not given)	0.7	1.1	28.8	-8.0	1.1
O=C(CSc1ncnc2c1nnn2-c1ccc(F)cc1)NCC1CCCO1 (stereo not given)	0.8	0.8	18.8	22.6	0.9
CCC(=O)N1CN(S(=O)(=O)c2ccc(C)cc2)CC1C (stereo not given)	0.5	0.9	53.4*	13.4	0.9
COCCn1nnnc1C(c1ccccc1)N1CCN(C)CC1 (stereo not given)	1	1	2.9	-1.8	1
COc1ccccc1NC(=O)C1=C(C)NC(SCC(=O)c2ccc(C)cc2)=C(C#N)C1c1ccco1 (stereo not given)	0.2	0.1	84.2*	89.9*	1.6
